Data taken from PubChem BioAssay AID651800 (The Scripps Research Institute Molecular Screening Center, 2012).
The campaign covered roughly 360,000 compounds. About 1,300 (0.36%) were called active. This excerpt belongs to a sample that is enriched for actives. Values without a mark were called inactive. Rule as the data show it: active = inhibition above about 19%; inactive = the rest.

test system: T-cell receptor (TCR); experiment: inhibitors of human TCR-CD3 interaction, primary screen, biochemical, fluorescence, TAMRA-labeled TCR probe (AID 651800); conditions: at 9.4 µM, active compounds read high;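 also: recombinant mutant TCR 2C K166C tagged with TAMRA read by polarization; 0% = receptor in buffer alone and 100% = receptor with positive control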

Row | Structure (SMILES) | inhibition
1 | COC(=O)C1=C(C)N(Cc2ccccc2C(F)(F)F)C(=NCc2ccc(OC)cc2)NC1c1cccc(C(F)(F)F)c1 (stereo unspecified) | 6.08%
2 | COC(=O)C1=C(C)N(Cc2ccccc2C(F)(F)F)C(=NCc2ccc(C(F)(F)F)cc2)NC1c1ccc(F)cc1 (stereo unspecified) | 10.2%
3 | O=C(/C=C/c1cn(-c2ccccc2)nc1-c1ccc2c(c1)OCCO2)NCCCN1CCOCC1 | -3.23%
4 | Nc1nc(CC(=O)CSc2ccc(Cl)cc2)nc(Nc2ccc(F)cc2)n1 | 4.84%
5 | O=c1ccc2c(-c3ccccc3S(=O)(=O)O)c3ccc(O)c(O)c3oc-2c1O | 33.4% (active)
6 | COc1ccc2c(-c3ccccc3)cc(SCC(=O)N(C)C3CCS(=O)(=O)C3)nc2c1 (stereo unspecified) | 1.46%
7 | CCN(CC)c1ccc2cc(C(N)=O)/c(=N\NC(=O)c3ccncc3)oc2c1 | 30.5% (active)
8 | Cc1ccc(NC(=O)N2c3ccccc3SC2c2ccco2)c(C)c1 (stereo unspecified) | 1.82%
9 | Cc1nn(Cc2ccc(Cl)cc2)c(Cl)c1/C=N/NC(=O)CNc1ccccc1F | 4.16%
10 | CCN1C(=O)N[C@@H]2C[C@H](C(=O)N3CCCC3)[C@H](C)[C@H](c3ccccc3)C[C@@H]21 | 2.71%
11 | Nc1nc2c(ncn2[C@@H]2O[C@H](C(=O)N[C@@H](Cc3ccccc3)C(=O)NCc3ccccc3)[C@@H](O)[C@H]2O)c(=O)[nH]1 | -1.96%
12 | CCOC(=O)N1CCN(C(=O)C[C@H]2C[C@@]3(C(=O)OC)C(=C[C@H](C4CCCC4)O[C@@H]3C)N(Cc3ccccc3)C2=O)CC1 | 8.81%
13 | C=CC1=C(C(=O)O)N2C(=O)[C@@H](NC(=O)/C(=N\OCC(=O)O)c3csc(N)n3)[C@H]2SC1 | 4.98%
14 | Cc1cc2occ(CC(=O)NNC(=O)c3ccccc3F)c2cc1C | 2.71%
15 | O=C(CCNC(=O)c1ccccc1)NN=Cc1ccc(Br)o1 | 21.9% (active)
16 | COc1ccc(N2CCN(C(=O)COc3ccc4c(C)cc(=O)oc4c3)CC2)cc1 | 4.22%
17 | C[C@H]1CN([C@@H](C)CO)C(=O)CCCn2nncc2CO[C@@H]1CN(C)C(=O)Nc1ccc(N2CCN(C)CC2)cc1 | 3.36%
18 | COc1ccccc1Cc1c(-c2ccc(F)cc2)nc2ccc(C)cn12 | -1.71%
19 | Oc1ccc(N=Cc2c(O)ccc3ccccc23)cc1 | 44.6% (active)
20 | Cc1ccc(O)c(/C=N/NC(=O)COc2ccc3c(C)cc(=O)oc3c2)c1 | 35% (active)
21 | CC(C)(C)C(c1nc2ccccc2[nH]1)n1c(Cc2csc3ccccc23)nc2ccccc21 (stereo unspecified) | 5.18%

Row | Structure (SMILES) | inhibition
22 | Cc1cccc(C(=O)Nc2ccc(C(=O)/C=C/c3cccs3)cc2)c1 | 19.4% (active)
23 | O=C(NCc1ccccc1)[C@H]1CCCN1C(=O)[C@@H]1CCCN1C(=O)c1ccc(Cl)cc1Cl | 5.28%
24 | COC(=O)C1=C(C)NC(=S)NC1c1ccc(OC)cc1 (stereo unspecified) | 0.64%
25 | Cc1c(CC(=O)N2CCN(C(=O)C3COc4ccccc4O3)CC2)c(=O)oc2c(O)c(O)ccc12 (stereo unspecified) | 82.2% (active)
26 | CC1=CC(C)(C)NC(=S)N1NC(=O)c1ccccc1Cl | -4.79%
27 | COc1ccccc1C(CNC(=O)c1ccc(C)c(S(=O)(=O)N2CCCCC2)c1)N(C)C (stereo unspecified) | -9.01%
28 | CNC(=S)NNC(=O)c1oc2nc(-c3ccccc3)cc(-c3ccco3)c2c1N | 59.3% (active)
29 | C[C@@H](CN1C2=NC[C@@H](Cc3ccccc3)N2C[C@H]1Cc1ccc(O)cc1)NC(=O)CCC1CCCCC1 | -8.44%
30 | COc1ccccc1C(=O)NNC(=O)CCN1C(=O)/C(=C\c2ccccc2)SC1=S | 23.9% (active)
31 | Cc1cccc(NS(=O)(=O)c2cccc(C(=O)NNC(=O)c3ccccc3O)c2)c1 | 16.2%
32 | COc1ccccc1C(=O)c1ccccc1C(=O)c1ccccc1 | -2.38%
33 | COc1cccc(CNC(=O)[C@H]2CCCN2C(=O)[C@H]2CCCN2C(=O)C2CCCCC2)c1 | -0.26%
34 | O=C(NS(=O)(=O)c1cccs1)[C@H]1O[C@@H](n2ccc(=O)[nH]c2=O)[C@H](O)[C@@H]1O | -0.49%
35 | COc1cc(OC)cc(-c2c(-c3cccs3)c3cc(-c4ccc(OC)nc4)ccc3n2C)c1 | -3.68%
36 | Cc1ccc(S(=O)(=O)NCCC(=O)NNC(=O)C2COc3ccccc3O2)cc1 (stereo unspecified) | -2.9%
37 | O=C(NCc1ccccc1)[C@H]1CCCN1C(=O)[C@H]1CCCN1C(=O)c1cc(F)cc(F)c1 | 1.6%
38 | CN(NC(=O)c1ccccc1F)c1nc(C(F)(F)F)nc2ccccc12 | 27.9% (active)
39 | O=C1[C@@H](c2ccccc2)[C@@H](c2ccccc2)N1c1ccccc1 | 4.73%
40 | COc1cccc(CNC(=O)[C@H]2CCCN2C(=O)[C@H]2CCCN2C(=O)c2ccc(F)cc2)c1 | 5.75%
41 | COc1ccc(Br)cc1C(=O)NC(=S)Nc1cc(-c2nc3ccccc3[nH]2)ccc1C | 55.2% (active)
42 | Cc1cc(=O)n2[nH]c(-c3sccc3-n3c(C)ccc3C)cc2n1 | -6.69%

Row | Structure (SMILES) | inhibition
43 | CCCN1C(=O)c2[nH]nc(-c3ccccc3)c2C1c1ccccc1 (stereo unspecified) | 1.37%
44 | O=C(NC(=S)Nc1ccccc1C(=O)O)c1ccc(-c2ccc(Br)cc2)o1 | 4.88%
45 | COc1cccc2cc(C(N)=O)/c(=N\NC(=O)c3ccccc3)oc12 | 6.06%
46 | O=C(NN=Cc1ccco1)C(=O)Nc1ccc(Cl)c([N+](=O)[O-])c1 | 3.53%
47 | O=c1[nH]c(-c2ccccc2)cn1C1CCN(Cc2ccc(-c3nc4ccc(F)cc4nc3-c3ccccc3)cc2)CC1 | 12%
48 | Cc1scc(C(=O)NNC(=S)NCc2ccccc2)c1C | 3.75%
49 | O=C(NNC1=NCCC1)c1cccc(S(=O)(=O)N2CCCCC2)c1 | -7.2%
50 | O=C(CCN1C(=O)c2ccccc2C1=O)NNC(=O)c1ccc(Cl)cc1Cl | -3.56%
51 | COC(=O)[C@]12C[C@H](CC(=O)NCc3ccc(C)o3)C(=O)N(CCC3=CCCCC3)C1=C[C@H](C(C)(C)C)O[C@@H]2C | -1.26%
52 | C[C@@H]1ON(C)[C@H]2C[C@H]3c4cc(N5CCOCC5)ccc4CCN3C[C@@H]12 | 7.02%
53 | C(=N/N1CCN(c2ccccc2)CC1)/c1cccs1 | 4.89%
54 | COC(=O)[C@]12C[C@H](CC(=O)NCCc3ccccc3OC)C(=O)N(Cc3ccccc3)C1=C[C@H](C(C)C)O[C@@H]2C1CC1 | 0.38%
55 | COc1ccccc1C(=O)NNC(=O)c1ccc(NC(=O)c2ccccc2)cc1 | 37.3% (active)
56 | CN1c2ccc(C=O)c3c(C=O)ccc(c23)N(C)C1(C)C | 35% (active)
57 | O=C(N[C@H](Cc1ccccc1)C(=O)N1CCCN(Cc2cccs2)CC1)[C@H]1O[C@@H](n2ccc(=O)[nH]c2=O)[C@H](O)[C@@H]1O | -1.23%
58 | CCOc1ccccc1C(=O)N1CCC[C@@H]1C(=O)N1CCC[C@H]1C(=O)NCc1ccccc1 | -2.28%
59 | Cc1ccc2nc(-c3ccc(CN4CCC(n5cc(-c6ccccc6)[nH]c5=O)CC4)cc3)c(-c3ccccc3)nc2c1 | 5.23%
60 | O=C(N[C@H](C(=O)N1CCC[C@H]1C(=O)NCCc1ccccc1Cl)c1ccccc1)c1ccccc1 | 7.43%
61 | CCCCCCCCN1C(=O)[C@@H](CC(=O)NCc2ccc(C)o2)C[C@@]2(C(=O)OC)C1=C[C@H](C(C)(C)C)O[C@@H]2C | 1.15%
62 | COC(=O)[C@]12C[C@H](CC(=O)NCc3ccc(OC)c(OC)c3)C(=O)N(Cc3ccccc3)C1=C[C@H](C(C)C)O[C@@H]2C1CC1 | 1.22%
63 | COC(=O)Cc1nnn2c1[C@H](C)[C@H](c1ccccc1[N+](=O)[O-])OCC2 | 1.45%

Row | Structure (SMILES) | inhibition
64 | COc1ccc(NS(=O)(=O)c2cc(NC(=O)/C=C/c3cc(OC)c(OC)c(OC)c3)ccc2N2CCCCC2)cc1 | 22.8% (active)
65 | CN(C(=O)COC(=O)c1cc(-c2ccco2)nc2ccccc12)C1CCS(=O)(=O)C1 (stereo unspecified) | 30.6% (active)
66 | COc1ccc(-c2ccc3c(n2)CCCN3S(=O)(=O)c2ccc(C)cc2)cc1 | -3.11%
67 | CN(C)C(=O)N1CCN(C(=O)[C@@H](Cc2ccccc2)NC(=O)[C@H]2O[C@@H](n3ccc(N)nc3=O)[C@H](O)[C@@H]2O)CC1 | -1.88%
68 | Nc1ncnc2c1ncn2C1OC(CO)CC1O (stereo unspecified) | -7.35%
69 | Cc1ccc2nc(-c3ccc(NC(=O)CN(C)S(=O)(=O)c4ccccc4)cc3)sc2c1 | 8.35%
70 | CC(=O)N1C[C@@H](CO)[C@@H](N(C)C(=O)C(C)(C)C)C[C@H]1c1ccccc1Br | -0.47%
71 | COc1ccccc1C(=O)Nn1cnnc1 | -2.57%
72 | CC(=O)N/N=C(\C)c1ccc(Br)cc1Br | 2.37%
73 | CSc1ccc(Oc2cccc3c2S(=O)(=O)N([C@H](C)c2ccccc2)C[C@@H](COCc2ccccc2)O3)cc1C | 11.5%
74 | Oc1ccc(N=Cc2sc3ccccc3c2Cl)cc1 | 89.3% (active)
75 | Oc1ccc(/C=N/N(Cc2ccccc2)c2ccccc2)cc1 | 7.05%
76 | COc1ccc(NS(=O)(=O)c2cc(NC(=O)c3ccc(S(=O)(=O)N(C)C)cc3)ccc2N2CCOCC2)cc1 | 1.69%
77 | COc1cc(/C=C(/NC(=O)c2ccccc2)C(=O)Nc2cccc(O)c2)c([N+](=O)[O-])cc1OC | -4.87%
78 | CCCCCCCCN1C(=O)[C@@H](CC(=O)N2CCN(C(=O)OCC)CC2)C[C@@]2(C(=O)OC)C1=C[C@H](C1CCCC1)O[C@@H]2C | 6.64%
79 | O=C(Nn1c(SCc2ccc([N+](=O)[O-])cc2)nc2ccccc2c1=O)c1ccc(F)cc1 | 4.61%
80 | Cc1ccc(C(=O)NCC(=O)O)cc1S(=O)(=O)N1CCCCC1 | 21.8% (active)
81 | Cc1c(Cl)cccc1NC(=O)CCC(=O)N/N=C/c1ccco1 | 1.69%
